Measured values reported in PubChem BioAssay (EPA / NIEHS).
Inconclusive results are not listed. Activity calls are given as the source filed them. Rule for the calls: active = hit-call score of the fitted dose curve at least 0.9, where 1 is the maximum; inconclusive = response in the unintended direction; inactive = score below 0.9.

Assay: CCTE_Harrill_HTTr_CellCount_MCF7: CCTE's Cell Proliferation Assessment for the High-Throughput Transcriptomics (HTTr) Platform, Harrill Lab (AID 2284012);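 note: cells exposed to compound for six hours; intended direction is loss of nuclei count meaning fewer cells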
Excerpt: This is a cell-based assay that evaluates cell viability and cell growth using high content imaging to count the number of Hoechst-labeled nuclei that are present in an assay well in 384-well format.This is a cell-based assay that evaluates cell viability and cell growth in MCF-7 cells. This was part of a full screening experiment. High content imaging is used to count the number of Hoechst-labeled nuclei that are present in an assay well in 384-well format.The assay component endpoint CCTE_Harrill_HTTr_CellCount_MCF7 was analyzed with bidirectional fitting relation to DMSO as the negative control and baseline of activity. Using a type of viability reporter, loss-of-signal activity can be used to understand changes in cell count. To generalize the intended target to other relatable targets, this assay endpoint is annotated to cell cycle, where the subfamily is cell count.
Chemicals were tested in MCF7 cells in an eight point dilution series with a six hour exposure duration.

| Structure (SMILES) | outcome | AC50 |
| --- | --- | --- |
| C1CCC(C2CCCCC2)CC1 | inactive | – |
| O=[N+]([O-])c1ccccc1O | inactive | – |
| O=C(Cc1ccccc1)OCCc1ccccc1 | inactive | – |
| N#CCC#N | inactive | – |
| O=S1(=O)OC(c2cc(Br)c(O)c(Br)c2)(c2cc(Br)c(O)c(Br)c2)c2ccccc21 | inactive | – |
| O=C1C[C@@H]2OCC=C3CN4CC[C@]56c7ccccc7N1[C@H]5[C@H]2[C@H]3C[C@H]46 | inactive | – |
| O=C(O)COc1cc(Cl)c(Cl)cc1Cl | inactive | – |
| Cc1cc(Cl)ccc1OCCCC(=O)O | inactive | – |
| C[C@H]1C(=O)O[C@@H]2CCN3CC=C(COC(=O)[C@](C)(O)[C@]1(C)O)[C@H]23 | inactive | – |
| CCOC(=O)OC1=C(c2cc(C)ccc2C)C(=O)NC12CCC(OC)CC2 (stereo not given) | inactive | – |
| O=C(NC(=O)c1c(F)cccc1F)Nc1ccc(Cl)cc1 | inactive | – |
| CC(O)(CS(=O)(=O)c1ccc(F)cc1)C(=O)Nc1ccc(C#N)c(C(F)(F)F)c1 (stereo not given) | inactive | – |
| O=C(O)COc1ccc(Cl)cc1 | inactive | – |
| COc1ccccc1N | inactive | – |
| Clc1cnc(Oc2ccc(Oc3ncc(Cl)cc3Cl)cc2)c(Cl)c1 | inactive | – |
| Nc1ncn[nH]1 | inactive | – |
| N#CCCC(Br)(C#N)CBr (stereo not given) | inactive | – |
| CCC[CH2][Sn]([Cl])([Cl])[CH2]CCC | inactive | – |
| Oc1ccc(Cc2ccc(O)cc2)cc1 | inactive | – |
| CCCSP(=S)(OCC)Oc1ccc(Cl)cc1Cl (stereo not given) | inactive | – |

| Structure (SMILES) | outcome | AC50 |
| --- | --- | --- |
| CC(C=O)Cc1ccc2c(c1)OCO2 (stereo not given) | inactive | – |
| CCOC(=O)c1ccccc1S(=O)(=O)NC(=O)Nc1nc(Cl)cc(OC)n1 | inactive | – |
| Brc1ccc(Br)cc1 | inactive | – |
| COCCl | inactive | – |
| O=C1C=CC(=O)c2ccccc21 | – | 76.2 µM (active) |
| Oc1cc(Cl)c(Cl)cc1Cl | inactive | – |
| O=[N+]([O-])c1ccc(Cl)c([N+](=O)[O-])c1 | inactive | – |
| CCOP(=S)(OCC)OP(=S)(OCC)OCC | inactive | – |
| CCOCn1c(-c2ccc(Cl)cc2)c(C#N)c(Br)c1C(F)(F)F | inactive | – |
| CNC(=O)O/N=C/C(C)(C)S(C)(=O)=O | inactive | – |
| Cc1cccc(C)c1NC(=O)CN1CCCC1=O | inactive | – |
| OC[C@@H](O)[C@H]1O[C@@H]2O[C@H](C(Cl)(Cl)Cl)O[C@@H]2[C@H]1O | inactive | – |
| CS(=O)(=O)c1ccc(C(=O)C2C(=O)CCCC2=O)c(Cl)c1COCC(F)(F)F | inactive | – |
| CC(C)=CC1C(C(=O)OCc2cccc(Oc3ccccc3)c2)C1(C)C (stereo not given) | inactive | – |
| O=[N+]([O-])c1cccc2ccccc12 | inactive | – |
| CCOC(=O)CCN(SN(C)C(=O)Oc1cccc2c1OC(C)(C)C2)C(C)C | inactive | – |
| Brc1c(Br)c(Br)c(Oc2c(Br)c(Br)c(Br)c(Br)c2Br)c(Br)c1Br | inactive | – |
| C[CH2][Hg][S]c1ccccc1C(=O)O | – | 50 µM (active) |
| CCOc1cc(C=O)ccc1O | inactive | – |
| OCCN(CCO)CCO | inactive | – |
